# Source: PubChem (National Center for Advancing Translational Sciences (NCATS))
# Pf growth 48h – Primary qHTS for delayed death inhibitors of the malarial parasite plastid, 48 hour incubation; P. falciparum luciferase growth in erythrocytes, 48 h; Potency, µM (highest dose often 28.7 µM), most hits filed as inhibitors; 5.9% of 310,000 active; AID 504832, 2011
#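 Luciferase-expressing P. falciparum in infected erythrocytes (2% hematocrit, 0.1% parasitemia final) in RPMI 1640/0.5% Albumax were exposed to compound for 48 hours at 37 C, 5% CO2; growth read as luminescence.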
# SARS PLpro yeast – qHTS of Yeast-based Assay for SARS-CoV PLP; S. cerevisiae expressing SARS-CoV PLpro, growth rescue; Potency, µM (titrated, usually from 32.9 µM), most hits filed as activators; 0.19% of 330,000 active; calls by dose curve; note: nearly all actives have a fitted effect of over 55% in size
# NS1 function inh – qHTS Assay for Inhibitors of Influenza NS1 Protein Function; Potency, µM (titrated, usually from 46.1 µM); 0.4% of 270,000 active; AID 2326, 2010; calls by dose curve; note: actives are rising curves; nearly all actives have a fitted effect of over 50% in size
#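 Growth recovery, yeast-based: influenza A NS1 expressed in S. cerevisiae causes slow growth, and suppressors are detected by OD600. The parent strain without NS1 is used as positive control.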
# Pf growth 96h – Primary qHTS for delayed death inhibitors of the malarial parasite plastid, 96 hour incubation; P. falciparum luciferase reporter growth, 96 h; Potency, µM (top dose mostly 28.7 µM), usual class: inhibitors; 6.9% of 320,000 active
#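 Cell-based qHTS: luciferase-tagged P. falciparum in erythrocytes (2% hematocrit, 0.05% parasitemia final) incubated with compounds for 96 hours, 37 C, 5% CO2; luciferase detection reagent then added and luminescence measured.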
# RE007 growth inh – qHTS Assay for Inhibitors of the HIV-1 protein Vpr; S. pombe RE007 Vpr strain, BacTiter-Glo ATP luminescence, 24 h; Potency, µM (top dose mostly 92.2 µM), actives largely listed as inhibitors; 0.21% of 360,000 active; AID 651644, 2012; active = well fitted falling curve with a large enough effect; inconclusive = small, poorly fitted or top-dose-only effect; inactive = no such curve, though single readings can be large or run the other way; note: nearly all actives have a fitted effect of over 50% in size
#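 Fission yeast RE007 carrying one integrated HIV-1 vpr copy, seeded at OD 0.01 in PMG+AL medium with 23 nL pinned compound. Grown 24 h at 30 degrees; viability read by BacTiter-Glo luminescence after 5 min.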
# A number is an active result; . = inactive; ? = inconclusive; / = not tested or not shown; [ ] = dose if it differs, or a comment. Sampled rows, rich in hits. Any-hit rate of the full collection: about 9.5%. Unless noted, calls come from the whole dose curve; as a rule, active = well fitted inhibition curve with a large enough effect; inconclusive = small, poorly fitted or top-dose-only effect, or another doubt; inactive = no such curve, though single readings can be large or run the other way.
SMILES,Pf growth 48h,SARS PLpro yeast,NS1 function inh,Pf growth 96h,RE007 growth inh
CSc1ccccc1NC(=O)c1noc2c1CCC2,13µM,.,.,/,?
CCO[C@H]1OC(C(=O)N2CCN(Cc3ccccc3)CC2)=C[C@@H](c2coc3ccccc3c2=O)[C@@H]1CCCO,?,.,.,?,.
O=C(NCC(c1ccc(F)cc1)N1CCOCC1)c1ccc([N+](=O)[O-])o1 (configuration not stated),/,.,/,/,.
O=S(=O)(NCCc1ccc(Cl)cc1)c1cccc2cccnc12,.,.,.,9.28µM,.
COc1cc(CNCC(C)C)cc(Br)c1OCC(=O)Nc1ccccc1,9.3µM,.,.,10µM,.[3.69 µM]
COc1ccccc1OCCCOc1c(Cl)cc(C)cc1Cl,.,.,.,.,.
O=S(=O)(Cc1ccccc1)NCCc1cccc(Cl)c1,.,.,.,3.3µM,.
CCC(C(=O)Nc1c(C)cccc1C)n1c(-c2cnc(C)cn2)nc2ccccc21 (configuration not stated),/,/,/,/,.
Cc1cccc(N=C2NC(=O)/C(=C/c3cccnc3)S2)c1C,13µM,.,.,?,.
CC(=O)c1ccc(NC(=O)C[n+]2ccccc2)cc1,.,.,.,?,.
CCOC(=O)CSc1n[nH]c(NC(C)=O)n1,.,.,.,.,.
COc1ccc(C=NNc2nc3ccccc3s2)cc1,/,/,/,/,.
Cc1cccc(N2CC(C(=O)Nc3nnc(SCc4cccnc4)s3)CC2=O)c1 (configuration not stated),?,.,.,?,.
Cc1ccc(C(=O)CCC(=O)OCC(=O)NNC(=O)c2ccccc2Cl)cc1,.,.,/,.,.
COc1ccc(C2c3[nH]c4ccccc4c3CCN2C(=O)c2cc3ncccn3n2)c(F)c1 (configuration not stated),13µM,.,.,.,.
C[C@H](CO)N1C[C@H](C)[C@@H](CN(C)C(=O)NC2CCCCC2)Oc2ccc(NC(=O)C3CCCCC3)cc2C1=O,/,.,/,/,.
Cc1cccc(C)c1NC(=O)c1nc(S(=O)(=O)Cc2ccccc2)ncc1Cl,.,.,.,?,.
O=C(NNc1ccnc2cc(Cl)ccc12)C1CCCCC1,1.65µM,.,/,1.04µM,.
O=c1c2c([nH]c3ccccc13)CCCC2,1.9µM,.,.,1.9µM,.
Cc1cccc(C)c1OCC(=O)Nc1ccc(N2CCOCC2)cc1,?,.,.,1.47µM,.
Cc1ccc(C(C#N)c2ccc3c(C(F)(F)F)cc(C(F)(F)F)nc3n2)cc1 (configuration not stated),?,.,.,1.65µM,.
C=CCN1N=C(c2ccc(NC(=O)c3ccccc3)cc2)CSC1=O,.,.,.,.,.
COc1cccc(/C=N/Nc2nc3ccccc3[nH]2)c1O,?,.,.,2.33µM,.
Cc1ccsc1/C=N/Nc1nc2ccccc2[nH]1,?,.,.,?,.
CC(C(=O)Nc1ccccc1-c1ccccc1)N1CCN(C(=O)c2ccccc2)CC1 (configuration not stated),?,.,.,?,.
CCOC(=O)C1CCN(C(=O)c2ccc(S(=O)(=O)Nc3ccccc3OC)cc2)CC1,?,.,/,11.7µM,.
Cc1ccc(S(=O)(=O)N=Nc2c(O)[nH]c3ccccc23)cc1,.,.,.,11.7µM,.
OCCCSCCO,/,/,.,/,/
O=C(OCC(=O)c1ccccc1Br)c1ccccn1,.,.,.,8.28µM,.
